High-throughput results: PubChem BioAssay, National Center for Advancing Translational Sciences (NCATS)
PINK1 modulator – PINK1 expression modulation. PINK1 immunofluorescence, high-content cytometry, 24 h. Potency, µM (highest dose often 76.6 µM), hits mostly activators. actives 0.2% (n = 410,000); active = well fitted activation curve with a large enough effect; inconclusive = small, poorly fitted or top-dose-only effect; cell line not stated here; note: nearly all actives have a fitted effect of over 65% in size
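Compound titrations (5 concentrations, 24 h) on a stable cell line; DMSO and CCCP controls. Endpoint: fixed-cell PINK1 immunofluorescence with mitochondrial, cell and nuclear markers, scanned by microplate cytometer.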
Glioma ERSR ind – ER stress response induction in glioma. U87-MG GRP78 promoter luciferase reporter, 16 h. Potency, µM, usual class: activators. actives 0.02% (n = 420,000). AID 602332; note: series mostly up to about 76 µM; nearly all actives have a fitted effect of over 35% in size
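Stably transfected U87-MG glioma cells carrying a GRP78-based luciferase sensor; 16 h compound incubation. Luminescence end-point read 10 min after Bright-Glo addition at room temperature.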
Abeta rescue – compounds reversing amyloid beta toxicity in yeast; yeast expressing A-beta42, growth rescue, OD600, 48 h; response scale: 0% DMSO, 100% iron-clioquinol control; Potency, µM (doses to about 46.1 µM), most hits filed as activators; actives 0.063% (n = 410,000); note: nearly all actives have a fitted effect of over 55% in size
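Yeast growth medium received pinned compounds, then yeast cells expressing toxic A-beta were added; plates incubated at 30 C for 48 hr. Growth read as absorbance at 600 nm, normalized to DMSO and equimolar FeCl3 plus clioquinol controls.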
FUS suppressor – suppressors of FUS proteinopathy in yeast; actives 0.24% (n = 390,000); AID 1347120; S. cerevisiae FUS-expressing, growth rescue, OD600, 24 h; Potency, µM (titrated, usually from 76.6 µM), usual class: activators; note: nearly all actives have a fitted effect of over 55% in size
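Read-out: OD at 600 nm after 24hr at 30C, reporting rescue of FUS-induced yeast toxicity. Cells at OD 0.005 in galactose (2%) minimal medium; compounds tested in a dilution series; CP55940 titration from 92uM final as control.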
Vif-A3F inh – blocks the Vif interaction with APOBEC3F. AID 602313. Potency, µM (series often up to 46.1 µM). actives 0.2% (n = 390,000). HeLa A3F-eYFP + Vif (tagged APOBEC3F with the HIV-1 protein that degrades it), YFP fluorescence increase; note: nearly all actives have a fitted effect of over 65% in size
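HeLa cells stably expressing Vif plus C-terminally eYFP-tagged A3F were seeded, incubated overnight at 37 deg C, dosed with compound, incubated overnight again at 37 deg C. Yellow fluorescence (Ex 488/Em 500-530) reported blocked Vif-mediated A3F-eYFP degradation.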
Vif-A3G inh – blocks the Vif interaction with human APOBEC3G | HeLa A3G-eYFP + Vif (tagged APOBEC3G with the HIV-1 protein that degrades it), YFP fluorescence, overnight | Potency, µM (doses to about 46.1 µM), most hits filed as inhibitors | actives 0.076% (n = 410,000) | AID 602310; note: nearly all actives have a fitted effect of over 60% in size
Target sequence (Q9HC16 whole entry, looked up): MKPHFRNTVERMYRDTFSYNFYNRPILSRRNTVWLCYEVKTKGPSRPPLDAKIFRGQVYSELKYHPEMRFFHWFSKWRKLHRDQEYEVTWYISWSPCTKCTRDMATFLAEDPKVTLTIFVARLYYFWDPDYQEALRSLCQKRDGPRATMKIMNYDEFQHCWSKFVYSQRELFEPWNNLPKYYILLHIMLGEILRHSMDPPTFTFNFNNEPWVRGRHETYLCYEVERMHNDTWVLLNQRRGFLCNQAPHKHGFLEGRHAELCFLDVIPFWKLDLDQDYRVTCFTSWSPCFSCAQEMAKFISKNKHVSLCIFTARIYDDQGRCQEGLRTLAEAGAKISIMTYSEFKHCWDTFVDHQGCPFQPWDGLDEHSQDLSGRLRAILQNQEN
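HeLa cells stably expressing Vif and C-terminally eYFP-tagged A3G, seeded overnight at 37 deg C, then exposed to compound by pintool overnight at 37 deg C. Rise in yellow fluorescence (Ex 488/Em 500-530, Acumen) marks blocked Vif-driven A3G degradation.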
A number is an active result. This is a sample that favours compounds with a hit; in the whole collection about 0.69% have one here. Unless noted, calls come from the whole dose curve; as a rule, active = well fitted curve in the direction sought with a large enough effect; inconclusive = small, poorly fitted or top-dose-only effect, or another doubt; inactive = no such curve, though single readings can be large; an effect the other way counts as inactive or inconclusive.

For O=C(N/N=C/C1C(c2ccccc2)C1(Cl)Cl)c1cccc(Cl)c1 (stereo not given) the results were PINK1 modulator inactive, Glioma ERSR ind inactive, Abeta rescue inactive, FUS suppressor 5.6µM, Vif-A3F inh inactive and Vif-A3G inh inactive.
For Cc1cc(C)nc(N/N=C/C2=C(N3CCOCC3)C(=C\c3ccc(Cl)cc3)/CC2)n1 the results were PINK1 modulator inactive, Glioma ERSR ind inactive, Abeta rescue inconclusive, FUS suppressor inactive, Vif-A3F inh inconclusive and Vif-A3G inh inactive.
Screening CCOc1cc(/C=C2\C(=N)N3N=C(S(=O)(=O)CC)SC3=NC2=O)ccc1OC(=O)c1ccco1 returned PINK1 modulator inactive, Glioma ERSR ind inactive, Abeta rescue inactive, FUS suppressor inactive, Vif-A3F inh inconclusive and Vif-A3G inh inactive.
COc1cccc(/C=C/c2nccc3ccccc23)c1OC was read as PINK1 modulator inactive, Glioma ERSR ind inactive and Vif-A3G inh inactive.
`COc1ccccc1NC(=O)/C(C#N)=C/C=C/c1ccco1` gave PINK1 modulator 2.8µM, Glioma ERSR ind inactive, Abeta rescue inactive, FUS suppressor inconclusive, Vif-A3F inh inconclusive and Vif-A3G inh inconclusive.
For CC1CCCCN1C(=O)CSc1nc2ccccc2nc1Cc1ccc(Cl)cc1 (stereo not given) the results were PINK1 modulator inactive, Glioma ERSR ind inactive, Abeta rescue inactive, FUS suppressor 25µM, Vif-A3F inh inactive and Vif-A3G inh inactive.
N#C/C(=C\c1ccc([N+](=O)[O-])o1)C(=O)Nc1ccc(F)cc1 was read as PINK1 modulator inactive, Glioma ERSR ind inactive, Abeta rescue inactive, FUS suppressor inactive, Vif-A3F inh 22.4µM and Vif-A3G inh inconclusive.
`COc1cccc(-n2c(-c3ccccc3F)nc3c(cnn3-c3ccc(C)cc3)c2=O)c1` gave PINK1 modulator inactive, Glioma ERSR ind inactive, Abeta rescue inactive, FUS suppressor 15.8µM, Vif-A3F inh inactive and Vif-A3G inh inactive.
C=CC[C@@H](CC(=O)N[C@H](CO)Cc1ccccc1)C(=O)N[C@@H](COC(=O)[C@@H](CC=C)CC(=O)OC(C)(C)C)Cc1c[nH]c2ccccc12 was read as PINK1 modulator inactive, Glioma ERSR ind inactive, Abeta rescue inactive, FUS suppressor 17.8µM, Vif-A3F inh inactive and Vif-A3G inh inactive.
`C=CCNC(=S)NC(=O)c1ccc(C)c(Br)c1` gave PINK1 modulator inactive, Glioma ERSR ind inactive, Abeta rescue 10µM, FUS suppressor inactive, Vif-A3F inh inactive and Vif-A3G inh inactive.
For COc1cc(/C=C/C(=O)OCC(=O)Nc2ccc(C)c(S(=O)(=O)N3CCCCC3)c2)ccc1O the results were PINK1 modulator inactive, Glioma ERSR ind inactive, Abeta rescue inactive, FUS suppressor inconclusive, Vif-A3F inh inactive and Vif-A3G inh inactive.
`CCCn1c(=O)c(C(=O)N/N=C/c2ccc(F)cc2)c(O)c2ccccc21` gave PINK1 modulator inactive, Glioma ERSR ind inactive, Abeta rescue inactive, FUS suppressor inactive, Vif-A3F inh inactive and Vif-A3G inh inactive.
COc1cccc2ccc(CC(O)(c3ccccc3)c3ccccc3)nc12 was read as PINK1 modulator 40µM, Glioma ERSR ind inactive, Abeta rescue inactive, FUS suppressor inactive, Vif-A3F inh inactive and Vif-A3G inh inactive.
Screening Cc1ncc2c(c1CNS(=O)(=O)c1cccs1)CCN(C(=O)/C=C/c1cc(F)cc(F)c1)C2 returned PINK1 modulator inactive and Glioma ERSR ind inactive.
`Cc1ccc(S(=O)(=O)NCC2CN(S(=O)(=O)c3ccc(C)cc3)c3ccccc3C(=O)N2c2ccc(F)cc2)cc1` (stereo not given) gave FUS suppressor 18µM.
For c1ccc(C(NCCNC(c2ccccc2)c2ccccc2)c2ccccc2)cc1 the results were PINK1 modulator 40µM, Glioma ERSR ind inactive, Abeta rescue inactive, FUS suppressor inactive, Vif-A3F inh inconclusive and Vif-A3G inh inactive.
C=CCC[C@H](Cc1ccc(F)cc1)C(=O)OC[C@H](Cc1c[nH]c2ccccc12)NC(=O)[C@@H](CC=C)CC(=O)N(CCO)Cc1ccccc1 was read as PINK1 modulator inactive, Glioma ERSR ind inactive, Abeta rescue inactive, FUS suppressor 15.8µM, Vif-A3F inh inactive and Vif-A3G inh inactive.
C[C@H](CO)N1C[C@H](C)[C@@H](CN(C)S(=O)(=O)c2ccc(F)cc2)Oc2c(NC(=O)NC3CCCCC3)cccc2C1=O was read as PINK1 modulator inactive, Glioma ERSR ind inactive, Abeta rescue inactive, FUS suppressor inactive, Vif-A3F inh inactive and Vif-A3G inh inactive.
For O=C(CSc1nc2ccccc2s1)c1cc2ccccc2o1 the results were PINK1 modulator inactive, Glioma ERSR ind inactive, Abeta rescue inactive, FUS suppressor inactive, Vif-A3F inh 25µM and Vif-A3G inh inconclusive.
`C#CCOCCOCCOCCNc1nc(N2CCN(C(=O)CCCCCCCCCCNC(=O)[C@@H](CCSC)n3cc(CCO)nn3)CC2)nc(N2CCN(C(=O)CCCCCCCCCCNC(=O)[C@H]([C@@H](C)CC)n3cc(CCCCCN)nn3)CC2)n1` gave PINK1 modulator inactive, Glioma ERSR ind inactive, Abeta rescue inactive, FUS suppressor inconclusive, Vif-A3F inh inactive and Vif-A3G inh inactive.
For Cc1cc(C(=O)OCCN2C(=O)c3ccccc3C2=O)c2ccccc2n1 the results were PINK1 modulator inactive, Glioma ERSR ind inactive, Abeta rescue inactive, FUS suppressor 15.8µM, Vif-A3F inh inactive and Vif-A3G inh inconclusive.
For Cc1ccc(-c2nc(-c3cccnc3)sc2CC(=O)O)cc1 the results were PINK1 modulator inactive, Glioma ERSR ind inactive, Abeta rescue inactive, FUS suppressor inactive, Vif-A3F inh inactive and Vif-A3G inh inactive.
CC(C)(C)Cc1c(-c2ccc(F)cc2)nc2ccc(Br)cn12 was read as PINK1 modulator 35µM, Glioma ERSR ind inactive, Abeta rescue inactive, FUS suppressor inactive, Vif-A3F inh inconclusive and Vif-A3G inh inactive.
COc1ccccc1C(=O)N[C@@H]1c2ccccc2C2(CCN(Cc3nccs3)CC2)[C@H]1OC was read as PINK1 modulator inactive and Glioma ERSR ind inactive.
`C/C(=C\c1ccco1)CN1CCOc2ccc(CN3CCC(Oc4cccnc4)CC3)cc2C1` gave PINK1 modulator inactive and Glioma ERSR ind inactive.
Cc1ccc2cc(C#N)c(N3CCCN(S(=O)(=O)c4ccccc4)CC3)nc2c1C was read as PINK1 modulator inactive, Glioma ERSR ind inactive, Abeta rescue inactive, FUS suppressor 6.3µM, Vif-A3F inh inactive and Vif-A3G inh inactive.
`COc1cc(C(C(=O)NC2CCCCC2)N(C(=O)Cc2c[nH]c3ccccc23)c2ccccc2C)cc(OC)c1OC` (stereo not given) gave PINK1 modulator inactive, Glioma ERSR ind inactive, Abeta rescue inactive, FUS suppressor 22µM, Vif-A3F inh inactive and Vif-A3G inh inactive.
For COc1ccccc1Cc1c(-c2ccc(OC)c(OC)c2)nc2ccc(Br)cn12 the results were PINK1 modulator 14µM, Glioma ERSR ind inactive, Abeta rescue inactive, FUS suppressor inactive and Vif-A3G inh inactive.
